# Source: PubChem BioAssay (National Center for Advancing Translational Sciences (NCATS))
# YjeE inh – qHTS Assay for Inhibitors of YjeE; Potency, µM; AID 605, 2007; purified YjeE enzyme, qHTS inhibition assay; 71,000 compounds, 0.05% hits
#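 Purified YjeE (10 uM) with BODIPY Texas Red-labeled ADP probe (2 uM); compounds pin-transferred, 15 min at room temperature. Binding inhibition read as decreased fluorescence polarization; ADP titration as control.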
# BRCT PPI red – qHTS Assay for Inhibitors of BRCT-Phosphoprotein Interaction (Red Fluorophore) | Breast cancer type 1 susceptibility protein (Homo sapiens), P38398 | BRCT-phosphopeptide binding, red fluorescence polarization | Potency, µM (titrated, usually from 76.9 µM), without a hit: at the top dose activity change, negative = inhibition, usual class: inhibitors | 75,000 compounds, 0.03% hits; note: % is set by controls: 0 for no effect and ±100 for the full control effect
#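 Fluorescence polarization: 100 nM His-tagged BRCA1 BRCT with 100 nM TAMRA-labelled phospho-BACH1 decapeptide, phosphate buffer pH 7.3 with 150 mM NaCl, DTT, 0.01% Tween 20; 12 min RT. Binding inhibition seen as FP decrease.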
# Hsp90 Hop PPI – qHTS Assay for Disrupters of an Hsp90 Co-Chaperone Interaction; 71,000 compounds, 0.44% hits; AlphaScreen TPR2A-His6 binding biotin-Hsp90 C-terminal peptide; Potency, µM (top dose mostly 57 µM), inactives show at the highest dose activity change, negative = inhibition; active = well fitted curve in either direction with a large enough effect; inconclusive = small, poorly fitted or top-dose-only effect, or another doubt; note: potency is the fitted concentration of half-maximal effect; % is set by controls: 0 for no effect and ±100 for the full control effect
# IMPase inh – qHTS Assay for Identifying the Cell-Membrane Permeable IMPase Inhibitors. Inositol monophosphatase 1 (Rattus norvegicus), P97697. CHO-M1 cells, IP1 accumulation, HTRF TR-FRET ratio. inhibition (IP1 accumulation), % at 46.1 µM. 120,000 tested, under 10 active. AID 901, 2007; active = well fitted curve in the direction sought with a large enough effect in the signal ratio, not every such curve was filed as active; inconclusive = small, poorly fitted or top-dose-only effect, or a change in a side signal; inactive = no such curve, though single readings can be large or run the other way; the % refers to the signal ratio;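 note: cells stimulated with carbachol in lithium chloride buffer; plate controls were DMSO basal wells for no effect and reference inhibitor wells for full effect; higher means more IMPase inhibition seen as more IP1 and lower FRET ratio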
# Target sequence (P97697 whole entry, looked up): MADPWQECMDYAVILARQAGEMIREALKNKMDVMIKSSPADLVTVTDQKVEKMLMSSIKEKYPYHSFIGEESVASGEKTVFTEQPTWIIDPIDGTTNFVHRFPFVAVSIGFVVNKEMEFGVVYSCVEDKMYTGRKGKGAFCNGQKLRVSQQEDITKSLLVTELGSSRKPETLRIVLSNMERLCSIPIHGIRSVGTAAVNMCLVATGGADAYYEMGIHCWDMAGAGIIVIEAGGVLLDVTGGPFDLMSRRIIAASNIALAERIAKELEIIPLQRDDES
#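 The IP-One HTRF competitive assay in carbachol-stimulated CHO-M1 cells quantifies cellular IP1. Compounds spanned up to 46 uM final, and activity is expressed as AC50 from concentration-response fits of the ratio and donor data.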
# BRCT inh green – qHTS Assay for Inhibitors of BRCT-Phosphoprotein Interaction (Green Fluorophore); Breast cancer type 1 susceptibility protein (Homo sapiens), P38398; BRCA1 BRCT-phosphopeptide binding, green fluorescence polarization; Potency, µM (series often up to 76.9 µM), for inactives: top-dose activity change, negative = inhibition, hits mostly inhibitors; 75,000 compounds, 0.05% hits;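 note: potency is the fitted concentration of half-maximal effect; plate controls were peptide without protein for full effect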
#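 Compounds were incubated for 12 min at room temperature with a complex of 100 nM fluorescein-tagged pBACH1 decapeptide and 250 nM His-tagged BRCT protein. Buffer was phosphate pH 7.3 with EDTA, DTT and Tween 20. Disruption of binding lowers the polarization signal.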
# Pol III holo inh – qHTS Assay for Inhibitors of DNA Polymerase III Holoenzyme System | reconstituted DNA polymerase III holoenzyme replication, biochemical | Potency, µM (doses to about 57.1 µM), without a hit: at the highest dose activity change, negative = inhibition | 71,000 compounds, 0.25% hits | AID 603, 2007; note: potency is the fitted concentration of half-maximal effect; % is set by controls: 0 for no effect and ±100 for the full control effect
#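 Reconstituted *E. coli* holoenzyme (0.35 nM Pol III, 1 nM beta, 154 nM SSB, 2 nM primase) was preincubated with compound for 15 min at RT. Synthesis on 1.4 nM ssM13Gori ran 35 min, then was stopped with PicoGreen/EDTA and read as dsDNA fluorescence.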
# Active calls of the source: *; i = inactive; ? = inconclusive; . = no result given; ! = not active in a repeat; [ ] = dose if it differs, or a comment. Only a selection was taken, and hits are over-represented in it overall. Unless noted, calls come from the whole dose curve; as a rule, active = well fitted curve in the direction sought with a large enough effect; inconclusive = small, poorly fitted or top-dose-only effect, or another doubt; inactive = no such curve, though single readings can be large; an effect the other way counts as inactive or inconclusive.
SMILES,YjeE inh,BRCT PPI red,Hsp90 Hop PPI,IMPase inh,BRCT inh green,Pol III holo inh
Cc1cc(O)c(C=O)c2c1C(=O)Oc1c(COC(=O)/C=C/C(=O)O)c(O)c(C(=O)O)c(C)c1O2,.,10%,.,.,5%[3.08 µM],.
Nc1ccc(-c2ccc(Nc3cc(S(=O)(=O)O)c(N)c4c3C(=O)c3ccccc3C4=O)cc2)c(S(=O)(=O)O)c1,i,-9%[15.4 µM],-10%[11 µM],.,-5%[15.4 µM],-2%[11.4 µM]
O=C(O)c1ccccc1NS(=O)(=O)c1cccc2ccccc12,.,-1%,.,.,0%,.
O=S1(=O)Nc2c(ccc3cccnc23)-c2ccccc21,i,-2%,3.2µM*,5,-1%,-24%
COc1ccc(C(=O)COC(=O)CN2CC(=O)Oc3ccccc32)cc1Br,i,-3%,6.3µM*,1,4%,-6%
CC1CCC2C(=O)N3C(CCC(C)C3c3ccc(-c4ccco4)cc3)C(=O)N2C1c1ccc(-c2ccco2)cc1 (stereo not drawn),.,-7%[15.4 µM],.,.,-2%[15.4 µM],.
O=C(O)CN(CC(=O)O)Cc1cc2c(-c3ccccc3C(=O)O)c3cc(CN(CC(=O)O)CC(=O)O)c(=O)cc-3oc2cc1O,.,0.63µM*,.,.,0.13µM*,.
COc1ccc(C(NC(C)=O)c2ccc3cccnc3c2O)c(OC)c1 (stereo not drawn),i,1%,16µM*,-2,2%,-4%
CCOC(=O)c1ccc(-n2c(CCC(=O)O)ccc2-c2ccc(Br)cc2)cc1,.,.,.,23,.,.
CN(C)CCNC(=O)c1ccc(Cc2nc3ccccc3[nH]2)cc1,.,2%,.,.,-3%,.
COc1cc(OC)cc([C@H](CNc2ncnc3c2ncn3[C@@H]2O[C@@H](CO)[C@H](O)[C@@H]2O)c2ccccc2C)c1,i,.,-16%,.,.,2%
COCCn1c(=O)c(-c2cn(C)c3ccccc23)nc2cnc(Oc3ccccc3)nc21,i,0%,3.2µM*,.,-4%,-8%
Oc1c(C(Nc2nc3ccccc3s2)c2ccco2)ccc2cccnc12 (stereo not drawn),i,1%,?,1,-2%,0%
CCCCOc1ccc(-c2nnn(C(C)(C)C(=O)OC)n2)cc1,i,-1%,25µM*,10,2%,-8%
CN(C)c1ncc2nc(-c3ccccc3)c(=O)n(C)c2n1,i,0%,13µM*,.,0%,-7%
N#CC1(O)CCCCC1,i,0%,-2%,.,-2%,-1%
N#Cc1c(-c2ccco2)cc(-c2cccnc2)nc1N,i,?,?,12,?,32µM*
CSc1nc(N)c2ncn([C@H]3O[C@H](COP(=O)(O)OP(=O)(O)OP(=O)(O)O)[C@@H](O)[C@@H]3O)c2n1,79µM*,-1%,-3%,0,-5%,-3%
NNc1nncc2ccccc12,i,0%,13µM*!,0[20.6 µM],0%[3.08 µM],-5%[25.6 µM]
COc1ccc(C(=O)Oc2c(CN3CCOCC3)cc(Cl)c3cccnc23)cc1,i,0%,-26%,-2,0%,-1%
Brc1ccc(-c2nn3c(-c4ccncc4)nnc3s2)o1,i,-2%,-3%,-1,0%,-6%
O=C(NC1CCS(=O)(=O)C1)OC1CCCCC1 (stereo not drawn),i,0%,0%,-5,-2%,0.5µM*
O=C(N/N=C\c1ccccc1O)c1ccccc1O,i,-2%,10µM*,-1,11%,?
CCOC(=O)CSc1nc2ccccc2c(=O)n1C1CCCC1,i,-1%,-3%,14,-2%,-7%
CCN(CC)C(=O)c1sc2nc(-c3ccncc3)[nH]c(=O)c2c1C,i,0%,0%,-5,-1%,-3%
